Source: PubChem BioAssay (NCI)
The panel holds about 83,000 compounds, 20% with a hit somewhere; the sample as a whole holds those more often.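 For each line, cells grew in 96-well plates with the test compound present at a single concentration for 48 hours.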 A number with no mark means an inactive call. Active and inactive are the calls of the source. The calls were made as follows: active = growth percent below 10; inactive = the rest.

What was measured:
Experiment in all cases: NCI-60 one-dose screen, 48 h (100 = growth as untreated, 0 = no growth, -100 = all killed)
Conditions in all cases: 10 µM unless noted
HCT-15 colon = system: HCT-15 colon
HT29 colon = system: HT29 colon
U251 CNS = system: U251 CNS
PC-3 prostate = system: PC-3 prostate
SK-MEL-5 melanoma = system: SK-MEL-5 melanoma
UACC-62 melanoma = system: UACC-62 melanoma
LOX IMVI melanoma = system: LOX IMVI melanoma
SK-MEL-28 melanoma = system: SK-MEL-28 melanoma
SNB-19 CNS = system: SNB-19 CNS

**Q.** How did the growth (HCT-15 colon) turn out when `Nc1nc(Nc2ccccc2SSc2ccccc2Nc2nc(N)nc(-c3ccc(I)cc3)n2)nc(-c2ccc(I)cc2)n1` was run?
**A.** 36.4%

**Q.** And the growth (HT29 colon)?
**A.** 97.8%

**Q.** What about the growth (U251 CNS) of the same compound?
**A.** 34.5%

**Q.** And the growth (PC-3 prostate)?
**A.** 19.1%

**Q.** What about the growth (SK-MEL-5 melanoma) of the same compound?
**A.** 81.4%

**Q.** And the growth (UACC-62 melanoma)?
**A.** 81.6%

**Q.** What about the growth (LOX IMVI melanoma) of the same compound?
**A.** -0.613% (active)

**Q.** And the growth (SK-MEL-28 melanoma)?
**A.** 94.7%

**Q.** For `N=C1c2nc3n(c2C(=O)c2nc4n(c21)CCCCC4)CCCCC3`, which growth (HCT-15 colon) is on record?
**A.** 109%

**Q.** And the growth (HT29 colon)?
**A.** 106%

**Q.** What about the growth (SNB-19 CNS) of the same compound?
**A.** 113%

**Q.** What about the growth (PC-3 prostate) of the same compound?
**A.** 113%

**Q.** What about the growth (SK-MEL-5 melanoma) of the same compound?
**A.** 88.7%

**Q.** And the growth (UACC-62 melanoma)?
**A.** 110%

**Q.** And the growth (LOX IMVI melanoma)?
**A.** 92%

**Q.** What about the growth (SK-MEL-28 melanoma) of the same compound?
**A.** 118%

**Q.** Which results are given for `N#Cc1c(-c2ccccc2)cc(-c2ccccc2)n(CC(=O)O)c1=O`?
**A.** growth (HCT-15 colon): 32.6%; growth (HT29 colon): 24.2%; growth (SNB-19 CNS): 58.3%; growth (U251 CNS): 47.5%; growth (SK-MEL-5 melanoma): 40.6%; growth (UACC-62 melanoma): 28.6%; growth (LOX IMVI melanoma): 52.5%; growth (SK-MEL-28 melanoma): 60.6%

**Q.** For `N#Cc1c(-c2ccccc2)cc(-c2ccccc2)n(CCCCCCC(=O)O)c1=O`, which growth (HCT-15 colon) is on record?
**A.** 90.7%

**Q.** What about the growth (HT29 colon) of the same compound?
**A.** 97.4%

**Q.** What about the growth (SNB-19 CNS) of the same compound?
**A.** 96.3%

**Q.** And the growth (U251 CNS)?
**A.** 98.1%

**Q.** And the growth (PC-3 prostate)?
**A.** 105%

**Q.** What about the growth (SK-MEL-5 melanoma) of the same compound?
**A.** 99.8%

**Q.** And the growth (UACC-62 melanoma)?
**A.** 90.7%

**Q.** And the growth (LOX IMVI melanoma)?
**A.** 89.2%

**Q.** And the growth (SK-MEL-28 melanoma)?
**A.** 103%

**Q.** How did the growth (HCT-15 colon) turn out when `COc1ccc(-c2c3c(N)nc(-c4ccncc4)nc3nc3c2c(C)nn3-c2ccccc2)cc1` was run?
**A.** 57.1%

**Q.** And the growth (HT29 colon)?
**A.** 23.9%

**Q.** What about the growth (SNB-19 CNS) of the same compound?
**A.** 80.7%

**Q.** What about the growth (PC-3 prostate) of the same compound?
**A.** 61%

**Q.** And the growth (SK-MEL-5 melanoma)?
**A.** 72.6%

**Q.** What about the growth (UACC-62 melanoma) of the same compound?
**A.** 64.1%

**Q.** And the growth (LOX IMVI melanoma)?
**A.** 41.2%

**Q.** What about the growth (SK-MEL-28 melanoma) of the same compound?
**A.** 56.2%

**Q.** With `Nc1nc(Nc2ccccc2SSc2ccccc2Nc2nc(N)nc(-c3cccc(Cl)c3)n2)nc(-c2cccc(Cl)c2)n1` as the compound, how does the growth (HCT-15 colon) read?
**A.** 69.8%

**Q.** And the growth (HT29 colon)?
**A.** 104%

**Q.** And the growth (SNB-19 CNS)?
**A.** 96.1%

**Q.** What about the growth (U251 CNS) of the same compound?
**A.** 78.5%

**Q.** And the growth (PC-3 prostate)?
**A.** 83.9%

**Q.** And the growth (SK-MEL-5 melanoma)?
**A.** 95.5%

**Q.** What about the growth (UACC-62 melanoma) of the same compound?
**A.** 86.2%

**Q.** And the growth (LOX IMVI melanoma)?
**A.** 61.7%

**Q.** What about the growth (SK-MEL-28 melanoma) of the same compound?
**A.** 102%

**Q.** What does the source list for `O=C(Nc1ccccc1)P(=O)(O)c1ccccc1`?
**A.** growth (HCT-15 colon): 99.5%; growth (HT29 colon): 114%; growth (SNB-19 CNS): 103%; growth (U251 CNS): 94.6%; growth (PC-3 prostate): 95.5%; growth (SK-MEL-5 melanoma): 102%; growth (UACC-62 melanoma): 94.1%; growth (LOX IMVI melanoma): 96%; growth (SK-MEL-28 melanoma): 102%

**Q.** `O=C(CNc1ccc2c(c1)C(=O)c1ccccc1C2=O)Nc1ccc2c(c1)C(=O)c1ccccc1C2=O` was tested. Which growth (HCT-15 colon) did it give?
**A.** -81.5% (active)

**Q.** What about the growth (HT29 colon) of the same compound?
**A.** -54.5% (active)

**Q.** What about the growth (SNB-19 CNS) of the same compound?
**A.** -29.9% (active)

**Q.** And the growth (U251 CNS)?
**A.** -91.4% (active)

**Q.** And the growth (PC-3 prostate)?
**A.** -24.3% (active)

**Q.** And the growth (SK-MEL-5 melanoma)?
**A.** -98.1% (active)

**Q.** And the growth (UACC-62 melanoma)?
**A.** -93.3% (active)

**Q.** And the growth (LOX IMVI melanoma)?
**A.** -91.7% (active)

**Q.** What about the growth (SK-MEL-28 melanoma) of the same compound?
**A.** -75.1% (active)

**Q.** For `Oc1c(N=Nc2nn[nH]n2)ccc2ccccc12`, which growth (HCT-15 colon) is on record?
**A.** 68.2%

**Q.** And the growth (HT29 colon)?
**A.** 81.8%

**Q.** What about the growth (SNB-19 CNS) of the same compound?
**A.** 92.6%

**Q.** And the growth (PC-3 prostate)?
**A.** 67.6%

**Q.** What about the growth (SK-MEL-5 melanoma) of the same compound?
**A.** 38.4%

**Q.** What about the growth (UACC-62 melanoma) of the same compound?
**A.** 77%

**Q.** What about the growth (LOX IMVI melanoma) of the same compound?
**A.** 78%

**Q.** And the growth (SK-MEL-28 melanoma)?
**A.** 94.6%

**Q.** What does the source list for `c1ccc(Nc2ccc(Nc3nc(-c4ccccc4)nc4ccccc34)cc2)cc1`?
**A.** growth (HCT-15 colon): 37.5%; growth (HT29 colon): 29.7%; growth (SNB-19 CNS): 100%; growth (U251 CNS): 77%; growth (PC-3 prostate): 74%; growth (SK-MEL-5 melanoma): 90.3%; growth (UACC-62 melanoma): 86.6%; growth (LOX IMVI melanoma): 52.4%; growth (SK-MEL-28 melanoma): 93.7%

**Q.** For `CC[C@@H](C)/C=C(C)/C=C/C(=O)c1c(O)c(-c2ccc(O)cc2)cn(OC2CC(=O)CCC(C)OC(=O)CC2O)c1=O` (some centres undefined), which growth (HCT-15 colon) is on record?
**A.** 26.8%

**Q.** What about the growth (HT29 colon) of the same compound?
**A.** 29.5%

**Q.** What about the growth (SNB-19 CNS) of the same compound?
**A.** 22.9%

**Q.** And the growth (U251 CNS)?
**A.** 11.1%

**Q.** What about the growth (PC-3 prostate) of the same compound?
**A.** 34%

**Q.** And the growth (SK-MEL-5 melanoma)?
**A.** -22.7% (active)

**Q.** And the growth (UACC-62 melanoma)?
**A.** -13.1% (active)

**Q.** What about the growth (LOX IMVI melanoma) of the same compound?
**A.** 2.2% (active)

**Q.** What about the growth (SK-MEL-28 melanoma) of the same compound?
**A.** 34%

**Q.** Which results are given for `COc1ccc2c(c1)c(CC(=O)[Se]C)c(C)n2C(=O)c1ccc(Cl)cc1`?
**A.** growth (HCT-15 colon): 14.9%; growth (HT29 colon): 2.05% (active); growth (SNB-19 CNS): 24%; growth (U251 CNS): 14.9%; growth (PC-3 prostate): 24.2%; growth (UACC-62 melanoma): 33.6%; growth (LOX IMVI melanoma): -69.5% (active); growth (SK-MEL-28 melanoma): -7.85% (active)

**Q.** Which results are given for `CCOC(=O)CNC(=O)C1(NC(=O)CNC(=O)OCc2ccccc2)CCCC1`?
**A.** growth (HCT-15 colon): 102%; growth (HT29 colon): 105%; growth (SNB-19 CNS): 102%; growth (U251 CNS): 106%; growth (PC-3 prostate): 98.7%; growth (SK-MEL-5 melanoma): 112%; growth (UACC-62 melanoma): 97%; growth (LOX IMVI melanoma): 95.4%; growth (SK-MEL-28 melanoma): 107%

**Q.** How did the growth (HCT-15 colon) turn out when `c1ccc(-c2nc(Nc3nccnn3)c3ccccc3n2)cc1` was run?
**A.** 98.2%

**Q.** What about the growth (HT29 colon) of the same compound?
**A.** 98.8%

**Q.** What about the growth (SNB-19 CNS) of the same compound?
**A.** 93.6%

**Q.** And the growth (U251 CNS)?
**A.** 92.9%

**Q.** What about the growth (PC-3 prostate) of the same compound?
**A.** 101%

**Q.** What about the growth (SK-MEL-5 melanoma) of the same compound?
**A.** 99.1%

**Q.** What about the growth (UACC-62 melanoma) of the same compound?
**A.** 87.8%

**Q.** What about the growth (LOX IMVI melanoma) of the same compound?
**A.** 96%

**Q.** What about the growth (SK-MEL-28 melanoma) of the same compound?
**A.** 103%

**Q.** Which growth (HCT-15 colon) does the source give for `CCOc1cc(/C=C/C(=O)C(C(=O)/C=C/c2ccc(OC(=O)CNc3nc4ccccc4[nH]3)c(OCC)c2)C(=O)CNc2nc3ccccc3[nH]2)ccc1OC(=O)CNc1nc2ccccc2[nH]1` here?
**A.** -41% (active)

**Q.** And the growth (HT29 colon)?
**A.** -100% (active)

**Q.** And the growth (SNB-19 CNS)?
**A.** 25.1%

**Q.** And the growth (U251 CNS)?
**A.** -61.5% (active)

**Q.** What about the growth (PC-3 prostate) of the same compound?
**A.** 3.12% (active)

**Q.** What about the growth (SK-MEL-5 melanoma) of the same compound?
**A.** -86.6% (active)

**Q.** And the growth (UACC-62 melanoma)?
**A.** -61.4% (active)

**Q.** What about the growth (LOX IMVI melanoma) of the same compound?
**A.** -98.5% (active)

**Q.** And the growth (SK-MEL-28 melanoma)?
**A.** -29.6% (active)
